Laboratory results from PubChem BioAssay AID1508600 (Functional Genomics Laboratory (NCATS/FGL), 2020).
Screen size: about 53,000 sequences; about 3,700 (7%) were called active. Shown is part of a subset that was picked to be rich in actives. Values without a mark were called inactive.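 Rule for the calls: active = gene knockdowns whose robust z-score for IL-1 alpha signal is at least 2 or at most -2, so actives lie on both sides; inactive = the rest.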

Experiment: Components of the Cytosolic LPS Sensing Pathway: Gene Identification via Genome-wide siRNA Screen;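 note: robust z of the log signal after scaling to non-targeting control siRNA wells of the plate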
Conditions: RAW264.7 macrophages, IL-1a HTRF, actives lie on both sides, screened at 100 nM (by protocol), cells primed 5 h with Pam3CSK4 first
Outline: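 Read-out: IL-1a HTRF on supernatant, divided by plate negative-control median ×100, log-transformed and converted to robust z-score. Cells were RAW264.7 given 100 nM siRNA, Pam3CSK4-primed 5 hours, then LipidA-transfected 24 hour.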

Sequence | z-score
GCUAUGUAAGACAUUUAACTT against Ccdc162 | 1.6
GCGCACAAGCCUUACUAAATT against Zfp560 | 0.0854
GGGAAUGACUCCACAUUGCTT against Limd1 | 2.01 (active)
GGAAGUAACCACAUCCUAUTT against Epn2 | -0.628
GGGAGUGGCUCCUCAGAAATT against AW549877 | -1.98
GGAACAAUGCUCAAUUUUUTT against Rfc1 | 1.63
GGACAAAAGGCUGAGCAUCTT against Flt1 | -0.235
GGACUUUUGUGUAUAGUUATT against Smad1 | 1.59
GGACUAGUCCUAAGAAGAGTT against Rbmxl2 | -1.27
GGCUUCAAAACAUUUUCAGTT against Kansl1l | 2.81 (active)
GCUGGGUUGCUGAUUUUUGTT against Arl5a | -0.881
GGAUUCACUAGCAUUGUAGTT against Guca1b | -0.725
GGAUAGAGCACAGAUCCAGTT against St8sia5 | 2.38 (active)
GCUGUGUUAGAAAGCAGGCTT against 4931406H21Rik | 0.927
CCGUGGGUUUUUUGAAUCUTT against Slc6a1 | 2.63 (active)
GGAACAGAAACAAGGUUUUTT against Zfand2a | 0.962
CGAGAAUUACAGACACUUGTT against Noc4l | 0.962
GGCCAAGUGAUAGAGUUCATT against Crygd | 1.22
GGUUUGACUAACUUUCCUUTT against Fbxl15 | 0.198
GCAAGGAAGGAUAUUACACTT against Mmp24 | 1.34
GGUCUGGUGUUGUAGGAUATT against Map1lc3b | 2.71 (active)
GGAGCUCCUACCAAGACUUTT against Klhl38 | 1.07

Sequence | z-score
GGUCGCACAAGGUAUUAUATT against AI661453 | -0.402
GGAACUGCCCAGUUCUUAATT against Ppan | 0.424
GGACGGUAACAACUACAAUTT against Polg | 1.63
GGUGGUGGAAUGCUAAAAATT against Gys1 | 2.29 (active)
GGAAAAUGUGAAACAGCUATT against Dhx40 | -0.873
GGCAUCUGACGAUAAUGAUTT against Lman2l | -0.337
GCUUAUGUUUCUGCCACUCTT against Olfr1136 | 0.124
GCUCCUGGUCUCAUUUACATT against Taf9b | -0.386
GCUGACCACUUCAAGGUUGTT against Lgals3 | 0.468
GGACUGGAAGAAUUUUUUGTT against Mrpl47 | 0.293
GGCAGCAUUGAGUGUGUGATT against Asb13 | 2.53 (active)
GCAGCUUAGUGAUUUGAAATT against Tex21 | -1.24
GGAUCACUAACUUUUCCAATT against Trpc3 | 3.46 (active)
GGAUGACCUCAUGCUUAUUTT against Prss37 | -2.31 (active)
GGAAGUAGAGAUCUCCUUATT against Btn1a1 | 0.96
GGCAAUUCGAAUUUUGGUUTT against Rtraf | 0.891
GCAAGAUGGUAUCAGCAGATT against Sde2 | -2.1 (active)
CGGCUUAUGAGUUAAAGACTT against Rad51b | -1.03
GGAUUAUCAUGGUUUGAUCTT against Elp4 | 0.938
GCUACAAGACUUUUACCAGTT against Tnfsf18 | -0.0821
GCGGAAACUCUCGAAAGUGTT against Dhx34 | -1.52
GGACCUUCGUGAGAAUUUCTT against Mst1 | 0.521

Sequence | z-score
GGCUGUUUGCCAAAAAAAATT against Ppp1r16a | -0.36
GCGUAUACCAUGCAGAUAUTT against Sigmar1 | 1.05
GGAGCAAAGCUAAAUGUUGTT against Far1 | -0.476
GUCACUGAAUUUCUCCUCUTT against Olfr104-ps | -2.28 (active)
GCGACACAUUCGAUCUCAGTT against Mecom | 4.11 (active)
GGAACAGUGCUUGUAUCAGTT against Clasrp | 0.675
GGGUUUCACAGGCAAACAGTT against Suclg1 | -0.904
CCAACACUACCAGAGAACGTT against Pfkfb1 | -0.808
GGUCAAACUUCAAUAGACATT against Zkscan6 | 2.01 (active)
CCUUCACAUAAGUUUCUGUTT against Nuak2 | 0.575
GGUUUUACCGAUGAUGCAUTT against Pcdhb20 | -0.624
GCAUGUUGUCGACACAUGCTT against Bcl6 | 2.39 (active)
CCAUGUCCUAACCUGAAACTT against Zic5 | 0.372
CGAGCCAUACCUUCAACUGTT against Ncoa2 | -0.815
GCUAUAGCGCGGAAAUGGATT against Dclk3 | -0.531
GGAUAUGGAAGAAGUUGUGTT against Olfr1089 | -2.2 (active)
GGUCAAGUAUCUGAGAAAATT against Selenoh | 0.154
GGCAUUUCAUGUAGCUAAATT against Spata18 | 2.04 (active)
GGGAUUAAUAUCAUACCGATT against Slc30a5 | -1.33
CCUGCACUACUGGAUUGGATT against Vill | 0.265
GCGCAGGUUCAAUGUGGAUTT against Prodh | 1.72
GCAUUUCCUUAACACUCCCTT against Msmb | -0.614

Sequence | z-score
GCACCAGUCGGUAUUCACATT against C1qc | -0.665
CCAAACACUAUGUGACAAGTT against Trim8 | -0.626
CGUGUUGGAGUACAAUGAGTT against Imp3 | -0.927
GCACUCAGAACAACUAAAATT against Dglucy | 0.641
GGCUGGGAAUUUUACAGUATT against Gpr3 | 3.98 (active)
GGAUGAGUAUGAGAGGAAUTT against Dcp1a | 2.51 (active)
GCCUAUCUGUGACUGACCUTT against LOC433501 | -0.171
GGAGCCAUGCUAAGAGCAUTT against Dbil5 | 0.494
GGAGCAAUCUGUUAAACUATT against Vash2 | 0.318
GCAAUGUGUGGUAAGUAAATT against Zfp738 | -0.757
GGACCCAGCUCCUGUACAUTT against Ypel3 | 2.31 (active)
GGGCGUGAAUUCAGAGAUUTT against Pcdhgb5 | -0.00376
GCCUUGAACUAUGCAUAGATT against Eno2 | 1.7
GGUUAUUUCUGAAAUGUGCTT against Fbxl4 | -1.3
GGCAGCUUUGGAACAACUATT against Zc3h14 | -0.477
GGUGCAUUUAUGUAUUUCCTT against Olfr916 | -1.76
CGAUGUGACUAUUUGUUGATT against Snx11 | 0.425
CCCUGCUUCGUGUGCUAUUTT against C130074G19Rik | 0.499
GCCCAUGUUUUUUUUUCUGTT against Olfr648 | 0.776
GGAUAUCGUCUGCUACCUGTT against Dgkb | 0.945
GGAAGAUCUCUUGUCUGCUTT against Mtcp1 | -0.269
GGACAAGAAGCAUCUUUCATT against Smpdl3a | -1.16

Sequence | z-score
GCUCUCACCUUCAUUUGAATT against Tmem174 | -1.37
GGAGCAGAACAUUAUCUUCTT against Tnn | 0.603
GCUUGAUUAGGUAGGAAUATT against Stk32a | -0.388
CCAUCUGAUUAAUGGCUUCTT against Tm7sf2 | 1.03
CCUUCAACAGAUCUAGAGUTT against Rexo1 | 2.36 (active)
GCCAAUCUGAACUUGUGUUTT against Plet1 | -0.931
GGGCUUCAAACCCACAGAATT against Nova2 | -1.19
CGAUAUGAAGCGAAAUAUCTT against Pmpca | 0.528
GGAUGAAAAUCUCUGUCCUTT against Trpa1 | 0.604
GGAAUUGUUAAUUGUGGGATT against Stau2 | -2.25 (active)
AACGUAAUUAGCGUGAAUUTT against Cyp2j11 | 0.337
GGGAAUUGCCUCAGCUAAGTT against Men1 | 2.95 (active)
CCACCCUUCUUCUAUCGAATT against Ybx2 | -1.11
CGGUCAAGGACAGGAAGUGTT against Eif4b | 0.518
GGAAGUUCCACCAUACCUCTT against Cypt4 | -2.5 (active)
GGAGAACAUGGAGACUAUUTT against Ramp1 | -0.756
CGAGGGUCUGAAAAAUUACTT against Ighg | 1.28
CCAUCUAUUACGGAACGGGTT against Olfr324 | 1.36
CCCAACUGUCAAAUAAUCCTT against Eddm3b | 0.0505
CCUUGGGACAAGCAUAUAUTT against Psg25 | 0.901
